For experiment [1], the system named is RAW-Dual. The experiment in a line: NF-kB SEAP reporter activity, fold change vs agonist alone; higher = enhanced NF-kB activity. As to conditions: library stock concentration (final ~1000-fold dilution): 10 mM. The procedure, abridged:
(§1)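 Supernatant from RAW-Dual macrophages was read after 20 hours for IRF by QuantiLuc luminescence and for NF-κB by QuantiBlue absorbance at 620 nm. The cells (50,000 cells/well in DMEM, 384-well plates, 37 °C, 5% CO2) had received 50 nL of library stock by pin tool and, 1 h later, a PRR agonist. Reporter activity is expressed relative to agonist-alone wells as fold change, and wells were flagged cytotoxic if IncuCyte confluency was under 70% of agonist controls in both mask sets.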

Experiment [2] relates to RAW-Dual. The experiment in a line: NF-kB SEAP reporter activity, fold change vs agonist alone; cytotoxicity flag (confluency mask): not cytotoxic; higher = enhanced NF-kB activity. In short, it runs like this:
as §1

Experiment [3] has as its system RAW-Dual. Nature of the experiment: NF-kB SEAP reporter activity, fold change vs agonist alone; cytotoxicity flag (confluency mask): cytotoxic (confluency <70% of control); higher = enhanced NF-kB activity. The procedure, abridged:
as §1

Where [4] appears, read: cytotoxicity flag (confluency mask): not cytotoxic, agonist: Imiquimod (TLR7) […].
Setting [5] is: cytotoxicity flag (confluency mask): not cytotoxic, agonist: MPLA (TLR4) […].
The mark [6] stands for this setting: agonist: ODN 1826 (TLR9) 0.5 ug/mL.
Where [7] appears, read: agonist: Pam2CSK4 (TLR2/6) 0.1 ug/mL.
[8] abbreviates: agonist: Pam3CSK4 (TLR2/1) 0.1 ug/mL.
[9] abbreviates: cytotoxicity flag (confluency mask): cytotoxic (confluency <70% of control), agonist: Imiquimod (TLR7) […].
[10] abbreviates: cytotoxicity flag (confluency mask): cytotoxic (confluency <70% of control), agonist: MPLA (TLR4) […].

Over roughly 2,900 compounds, “NF-kB SEAP reporter activity, fold change vs agonist alone” has its median near 0.99; the highest 2% begin near 2.6. What follows is part of a selection rich in the highest values, with near analogues and random picks from the rest.

We go through 18 molecules from the supplement of paper PMC10037445.

As to `COC12C(COC(N)=O)C3=C(C(=O)C(C)=C(N)C3=O)N1CC1NC12` (configuration not stated), the entries for the “NF-kB SEAP reporter activity” value in the experiment with RAW-Dual [1] (setting [4]) and in the experiment on RAW-Dual [1] (setting [5]) were 1.82 and 1.79, respectively.
With `COC12C(COC(N)=O)C3=C(C(=O)C(C)=C(N)C3=O)N1CC1NC12` (configuration not stated) (library stock concentration (final ~1000-fold dilution): 10 mM), the “NF-kB SEAP reporter activity” value in the experiment with RAW-Dual [2] (agonist: LPS (TLR4) 0.1 ug/mL) was found to be 2.79; in the experiment on RAW-Dual [2] (setting [6]), 2.71; in the experiment on RAW-Dual [2] (setting [7]) it was 1.89; with RAW-Dual [2] (setting [8]) it was 3.31.
`CCN(CC)CCNC(=O)c1c(C)[nH]c(/C=C2/C(=O)Nc3ccc(-c4csc(-c5ccccc5)n4)cc32)c1C`: the “NF-kB SEAP reporter activity” value in the experiment with RAW-Dual [1] (setting [9]) is 1.35; with RAW-Dual [1] (setting [10]) it was 1.55.
With `CCN(CC)CCNC(=O)c1c(C)[nH]c(/C=C2/C(=O)Nc3ccc(-c4csc(-c5ccccc5)n4)cc32)c1C` (library stock concentration (final ~1000-fold dilution): 10 mM), the “NF-kB SEAP reporter activity” value in the experiment on RAW-Dual [3] (agonist: LPS (TLR4) 0.1 ug/mL) amounted to 0.882; in the experiment with RAW-Dual [3] (setting [6]) it was 0.397; in the experiment on RAW-Dual [3] (setting [7]) it was 0.37; in the experiment with RAW-Dual [3] (setting [8]) it was 0.645.
For `COc1ccc(NC(=O)c2ccc(C(=N)N(C)C)cc2)c(C(=O)Nc2ccc(Cl)cn2)c1.O=C(O)/C=C\C(=O)O`, the “NF-kB SEAP reporter activity” value in the experiment with RAW-Dual [1] (setting [5]) turned out to be 0.953.
For the molecule `COc1ccc(NC(=O)c2ccc(C(=N)N(C)C)cc2)c(C(=O)Nc2ccc(Cl)cn2)c1.O=C(O)/C=C\C(=O)O` (library stock concentration (final ~1000-fold dilution): 10 mM), the “NF-kB SEAP reporter activity” value in the experiment on RAW-Dual [2] (agonist: LPS (TLR4) 0.1 ug/mL) amounted to 0.955; with RAW-Dual [2] (setting [6]), 0.994; in the experiment with RAW-Dual [2] (setting [7]), 1.1; with RAW-Dual [2] (setting [8]) it was 1.06.
In the case of `COc1cc2c(Oc3ccc4[nH]c(C)cc4c3F)ncnc2cc1OCCCN1CCCC1`, the “NF-kB SEAP reporter activity” value turned out to be 1.98 in the experiment with RAW-Dual [1] (setting [9]) and 1.96 in the experiment on RAW-Dual [1] (setting [10]).
With `COc1cc2c(Oc3ccc4[nH]c(C)cc4c3F)ccnc2cc1OCC1(N)CC1.Cl.Cl` (library stock concentration (final ~1000-fold dilution): 10 mM), the “NF-kB SEAP reporter activity” value was 1.7 with RAW-Dual [3] (agonist: LPS (TLR4) 0.1 ug/mL), 0.29 with RAW-Dual [3] (setting [6]), 1.17 with RAW-Dual [3] (setting [7]) and 1.74 in the experiment on RAW-Dual [3] (setting [8]).
Turning to `COc1cc2c(Oc3ccc4[nH]c(C)cc4c3F)ncnc2cc1OCCCN1CCCC1.O=C(O)/C=C\C(=O)O`, the “NF-kB SEAP reporter activity” value in the experiment on RAW-Dual [1] (setting [10]) worked out at 2.65.
For the molecule `COc1cc2c(Oc3ccc4[nH]c(C)cc4c3F)ccnc2cc1OCC1(N)CC1.Cl.Cl`, the “NF-kB SEAP reporter activity” value came out at 1.53 in the experiment with RAW-Dual [1] (setting [9]) and 1.89 with RAW-Dual [1] (setting [10]).
As to `COc1cc2c(Oc3ccc4[nH]c(C)cc4c3F)ncnc2cc1OCCCN1CCCC1.O=C(O)/C=C\C(=O)O` (library stock concentration (final ~1000-fold dilution): 10 mM), the “NF-kB SEAP reporter activity” value in the experiment on RAW-Dual [3] (agonist: LPS (TLR4) 0.1 ug/mL) turned out to be 2.81; in the experiment with RAW-Dual [3] (setting [6]), 0.402; with RAW-Dual [3] (setting [7]) it was 1.61; with RAW-Dual [3] (setting [8]), 1.15.
For `COc1cc2c(Oc3ccc4[nH]c(C)cc4c3F)ncnc2cc1OCCCN1CCCC1` (library stock concentration (final ~1000-fold dilution): 10 mM), the “NF-kB SEAP reporter activity” value in the experiment with RAW-Dual [3] (agonist: LPS (TLR4) 0.1 ug/mL) amounted to 0.671; in the experiment with RAW-Dual [3] (setting [6]), 0.212; in the experiment with RAW-Dual [3] (setting [7]), 1.03; in the experiment with RAW-Dual [3] (setting [8]) it was 1.37.
In the case of `Cl.Nc1ccc(N=Nc2ccccc2)c(N)n1`, the “NF-kB SEAP reporter activity” value in the experiment with RAW-Dual [1] (setting [4]) turned out to be 1.1; in the experiment on RAW-Dual [1] (setting [5]), 1.08.
As to `Cl.Nc1ccc(N=Nc2ccccc2)c(N)n1` (library stock concentration (final ~1000-fold dilution): 10 mM), the “NF-kB SEAP reporter activity” value in the experiment on RAW-Dual [2] (agonist: LPS (TLR4) 0.1 ug/mL) turned out to be 1.22; in the experiment with RAW-Dual [2] (setting [6]), 0.928; in the experiment with RAW-Dual [2] (setting [7]), 1.09; with RAW-Dual [2] (setting [8]) it was 0.933.
In the same order, the values of `Nc1nc(=O)n(C2CSC(CO)O2)cc1F` (configuration not stated) (library stock concentration (final ~1000-fold dilution): 10 mM) are 0.99, 1.1, 1.1 and 1.13.
With `Nc1nc(=O)n(C2CSC(CO)O2)cc1F` (configuration not stated), the “NF-kB SEAP reporter activity” value in the experiment with RAW-Dual [1] (setting [4]) was found to be 0.983; with RAW-Dual [1] (setting [5]), 1.14.
In the same order, the values of `CCC(C)SSc1ncc[nH]1` (configuration not stated) are 1.51 and 1.85.
`CCC(C)SSc1ncc[nH]1` (configuration not stated) (library stock concentration (final ~1000-fold dilution): 10 mM): the “NF-kB SEAP reporter activity” value is 4.74 in the experiment with RAW-Dual [2] (agonist: LPS (TLR4) 0.1 ug/mL), 2.67 in the experiment on RAW-Dual [2] (setting [6]), 1.44 in the experiment on RAW-Dual [2] (setting [7]) and 2.7 with RAW-Dual [2] (setting [8]).
